# Vaccinia Venus = inhibitors of vaccinia virus (Venus reporter) | hit rate 0.46% among 330,000 | Vaccinia virus Venus reporter expression, fluorescence | Potency, µM (titrated, usually from 36.5 µM), for inactives: top-dose activity change, negative = inhibition, hits mostly inhibitors; calls by dose curve; tested in A549 cells; also: % is scaled to controls: 0 for no effect and ±100 for the full control effect; nearly all actives have a fitted effect of over 30% in size
# NS1 inh = blocks influenza NS1 protein function | Potency, µM (top dose mostly 46.1 µM), for inactives: at the top dose activity, positive = more growth | hit rate 0.4% among 270,000 | AID 2326; calls by dose curve; also: actives are rising curves; nearly all actives have a fitted effect of over 50% in size
#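 S. cerevisiae expressing influenza A NS1, grown in glucose, washed, then diluted 1:100 into pH 6.0 -URA galactose medium with 23 nl compound. Growth recovery read as OD600; NS1-free strain serves as control.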
# HCV inhibitor = HCV inhibition; Huh7.5.1 HCVcc-Cre infection, luciferase reporter, 44 h; Potency, µM (doses to about 41.8 µM), inactives show top-dose activity change, negative = inhibition, most hits filed as inhibitors; hit rate 3.4% among 340,000; also: % is scaled to controls: 0 for no effect and ±100 for the full control effect
#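 Cells seeded at 1,000/well and cultured 4 h, then compounds added followed by HCVcc-Cre virus (~0.5 moi). After 44 h further culture, luciferase substrate was added, plates held 15 min at room temperature, and luminescence read for 15 sec.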
# Pf growth 96h = P. falciparum growth inhibition at 96 hours; hit rate 6.9% among 320,000; Potency, µM (highest dose often 28.7 µM), for the others: at the top dose activity change, negative = inhibition, usual class: inhibitors; P. falciparum luciferase reporter growth, 96 h; also: % is scaled to controls: 0 for no effect and ±100 for the full control effect
#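 Luminescence readout: decreased luciferase signal marks inhibited growth of reporter-expressing P. falciparum in infected red cells (2% hematocrit, 0.05% parasitemia final), exposed to compound two generations (96 h, 37 C, 5% CO2).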
# Pf growth 48h = inhibits P. falciparum growth in the first generation, 48 h | P. falciparum luciferase growth in erythrocytes, 48 h | AID 504832 | Potency, µM (highest dose often 28.7 µM), without a hit: top-dose activity change, negative = inhibition, actives largely listed as inhibitors | hit rate 5.9% among 310,000; also: % is scaled to controls: 0 for no effect and ±100 for the full control effect
#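 Erythrocytes infected with P. falciparum carrying an integrated firefly luciferase reporter (2% hematocrit, 0.1% parasitemia final) were exposed to compounds in RPMI 1640 with 0.5% Albumax at 37 C, 5% CO2. Growth inhibition was scored as reduced luminescence.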
# VACV mCherry inh = inhibitors of vaccinia virus infection (mCherry reporter signal) | Vaccinia virus mCherry reporter infection, fluorescence | Potency, µM (series often up to 36.5 µM), inactives show at the top dose activity change, negative = inhibition, hits mostly inhibitors | hit rate 0.63% among 310,000 | AID 720579; calls by dose curve; tested in A549 cells; also: % is scaled to controls: 0 for no effect and ±100 for the full control effect; nearly all actives have a fitted effect of over 35% in size
# An asterisk follows results filed as active; i = inactive; ? = inconclusive; / = no result shown; ! = repeats disagree; [ ] = another dose, or the depositor's remark. Sampled rows, rich in hits. Any-hit rate of the full collection: about 11%. Unless noted, calls follow the shape of the dose curve; as a rule, active = well fitted inhibition curve with a large enough effect; inconclusive = small, poorly fitted or top-dose-only effect, or another doubt; inactive = no such curve, though single readings can be large or run the other way. Potency is read from the fitted curve at half-maximal effect.
SMILES,Vaccinia Venus,NS1 inh,HCV inhibitor,Pf growth 96h,Pf growth 48h,VACV mCherry inh
COc1ccccc1N1CCN(C(c2ccccn2)c2nnnn2C2CCCCC2)CC1 (configuration not stated),-7.4%,-18.7%,10.0%,/,9.28µM*,-22.8%
Cc1ccc(NC(=S)Nc2ccc(C(C)C)cc2)cc1S(=O)(=O)N1CCCCCC1,?,?,6.31µM*,?,?,?
C=CC[C@]12CCc3ccccc3C1N(c1ccc(C(=O)OCC)cc1)C2=O (some centres not stated),-7.1%,/,?,?,13.1µM*,i
Cc1ccc(S(=O)(=O)N2CCN(c3ccc(C(=O)N4CCOCC4)cc3[N+](=O)[O-])CC2)cc1,-26.7%,-9.4%,-10.6%,10.4µM*,-21.2%,-12.9%
COC(=O)c1ccc(C23CC4(C2)[C@H](CN(Cc2ccc(C(F)(F)F)cc2)[C@@H]4c2ccccc2)C3c2ccc(C(F)(F)F)cc2)cc1 (some centres not stated),/,20.2%,/,10.4µM*,?,/
COc1ccc(C(C(=O)NCC2CCCO2)N(C(=O)c2snc(C(N)=O)c2N)c2ccc(C)cc2)cc1OC (configuration not stated),-5.2%,1.5%,-13.7%,13.1µM*,10.4µM*,-4.0%
Cc1cc(C)nc(N2CCC(C(=O)Nc3ccc(Oc4ccccc4)cc3)CC2)n1,/,-13.4%,?,11.7µM*,-8.4%,/
CCOc1ccc(NC(=O)C2CC(=O)N(c3ccc4c(c3)OCCO4)C2)cc1OCC (configuration not stated),-10.2%,/,-9.7%,11.1%,?,i
COc1ccc(NC(=O)C2CCCN(c3c4c(nc5ncnn35)CCC4)C2)cc1OC (configuration not stated),/,-2.0%,-22.1%,19.3%,-18.8%,/
COc1ccc(NC(=O)Nc2ccc(F)c(Cl)c2)cc1,/,/,?,-29.1%,63.7%,/
C=CCN1C(=O)CSc2ccc(C(=O)NC(C)c3ccccc3)cc21 (configuration not stated),6.9%[7.34 µM],-4.3%,-19.9%,9.28µM*,-2.0%,-7.8%[7.34 µM]
O=C1c2ccccc2-c2n[nH]c(=O)c3ccc(N4CCCCC4)c1c23,?,/,11.2µM*,-16.3%,-23.7%,?
O=C(c1ccc(S(=O)(=O)N2CCCCC2)cc1)N1CCN(CCN2C(=O)c3cccc4cccc(c34)C2=O)CC1,-4.3%,/,?,3.29µM*,?,-2.0%
Cc1nnc(C)n1/N=C/c1cc(Br)ccc1O,-17.4%,4.6%,1.4%,-20.7%,7.0%,/
CCOC(=O)c1ccc(NC(=O)C2CCCO2)cc1 (configuration not stated),6.3%,-13.4%,26.8%,-2.4%,62.5%,i
CN1CCN(C2=Cc3ccc(Cl)cc3Sc3ccc(F)cc32)CC1,?,-6.2%,?,11.7µM*,13.1µM*,?
C[C@H]1c2cccc(O)c2C(O)=C2C(=O)C3(O)C(O)=C(C(N)=O)C(=O)[C@@H](N(C)C)[C@@H]3[C@@H](O)[C@@H]21 (some centres not stated),-19.2%,/,-11.6%,0.37µM*,4.65µM*,-10.6%
O=C(Nc1nc(-c2ccco2)c(-c2ccco2)s1)c1c(F)cccc1Cl,/,/,14.1µM*,-10.7%,-15.1%,/
c1ccc(CCCCN2C(Nc3ccccc3)=NC[C@@H]2Cc2ccccc2)cc1,-25.5%,/,?,?,?,-6.6%
Cc1cccc(C)c1-n1c(C)nn(CC#N)c1=O,-13.1%,-1.4%,13.6%,-34.4%[5.75 µM],13.7%,-6.8%
CCc1cccc(NC(=O)c2cc3c(s2)-c2ccccc2OC3)c1,-9.9%,/,/,/,/,-2.9%
CCc1ccc(CN(Cc2ccco2)C(=O)c2ccc(OC)cc2)cc1,-5.4%,/,/,/,/,-5.9%
CCOC(=O)C(CC)n1nc(C)n2c(cc3occc32)c1=O (configuration not stated),-1.9%,-2.3%,-17.3%,/,-14.9%,-0.6%
CCN(CC)c1ccc(C(=O)Nc2cccc(F)c2)cc1,?,-118.9%,10µM*,25.0%,4.9%,/
Fc1cccc(CNCCc2c[nH]c3ccccc23)c1,/,21.8%,8.8%,?,7.1%,/
SMILES,Vaccinia Venus,NS1 inh,HCV inhibitor,Pf growth 96h,Pf growth 48h,VACV mCherry inh
CN(C)c1ccc2c(O)cc(=O)n(C)c2c1,/,?,21.1%,5.22µM*,-4.4%,/
CCC(O)(c1ccccc1)C(CN1CCOCC1)c1ccccc1 (configuration not stated),-2.8%,0.6%,6.2%,-24.8%,?,?
O=C(NC1CCCC1)C1CC(=O)N(c2ccc(F)c(Cl)c2)C1 (configuration not stated),/,7.4%,-0.9%,26.8%,-18.2%,/
Cc1ccc(OCc2nnc(SCc3cc(=O)[nH]c4ccccc34)n2-c2ccccc2)cc1,10µM*,9.8%,-25.8%,5.86µM*,?,?
CN(C)CCCNC(=S)N(Cc1cccs1)Cc1cc2cc3c(cc2[nH]c1=O)OCCO3,0.0%,0.1%,2.51µM*,-8.3%,?,-5.8%
CCOC(=O)c1cnc(SCC(=O)NNC(=O)c2ccco2)nc1N,0.4%,1.2%,8.9%,-4.1%,3.0%,i
NCC(=O)Nc1ccc(Cl)cc1C(=O)c1ccc[nH]1,-16.4%,0.3%,8.9%,5.22µM*,?,?
CN1CCN(c2ccc(C(N)=O)cc2[N+](=O)[O-])CC1,4.5%,-16.0%,0.5%,-0.5%,?,-12.8%
CC(=O)OC1CC2C(C)(C)C(=O)C=C[C@]2(C)C2CC[C@]3(C)C(=CC(=O)OC3c3ccoc3)[C@]12C (some centres not stated),?,/,/,/,/,-23.7%
O=C(CCCN1C(=O)/C(=C/c2ccccc2Cl)SC1=S)N1CCOCC1,/,12.4%,?,?,?,/
COc1ccc(C(CNC(=O)c2c(C)nn(Cc3ccc(C)cc3)c2Cl)N2CCOCC2)cc1 (configuration not stated),-12.5%,/,?,?,10.4µM*,-19.9%
C#CCOCCOCCOCCNc1nc(N2CCN(C(=O)[C@H](Cc3cc4ccccc4[nH]3)n3cc([C@@H](N)C(C)CC)nn3)CC2)nc(N2CCN(C(=O)[C@H](Cc3cc4ccccc4[nH]3)n3cc([C@@H](N)CC(C)C)nn3)CC2)n1 (some centres not stated),/,5.0%,/,?,11.7µM*,/
CC(=O)c1c(C)[nH]c(C(=O)Nc2cccc(C(F)(F)F)c2)c1C,?,-2.9%,?,1.85µM*,4.15µM*,?
CCOC(=O)C1=C(CC)OC(N)=C(C#N)C1c1ccc(OC)c(OC)c1OC (configuration not stated),-13.6%,/,-3.3%,?,6.1%,-7.4%
Cc1cc(C)c(N=Cc2c(O)[nH]c(=O)[nH]c2=O)c(C)c1,-0.3%,-34.2%,17.4%,3.29µM*,-13.7%,-0.6%
O=C(c1ccco1)N1CCN(C(=O)C2CCCN(S(=O)(=O)Cc3ccccc3)C2)CC1 (configuration not stated),-0.8%,-1.3%,13.9%,22.1%,-11.1%,-19.8%
O=C(O/N=C1/CCSc2ccccc21)c1ccc(F)cc1,/,-39.7%,18.4%,97.1%,29.4%,/
COc1ccc(-c2csc3nc(-c4cccnc4)nc(N4CCC(C(N)=O)CC4)c23)cc1OC,?,-15.6%,-8.7%,0.0%,-25.2%,i
Cc1ccc(C(=O)NCCc2ccc(S(=O)(=O)N3CCCC3)cc2)cc1,-5.7%,-7.2%,15.6%,19.6%,-29.8%,-2.8%
CCC/C(O)=C1\C(=O)CC(c2ccccc2)CC1=NCCc1c(C)[nH]c2ccccc12 (configuration not stated),?,20.1%,?,?,2.62µM*,-11.8%
Fc1cccc(Cl)c1CSc1ccc(-c2cccnc2)nn1,/,/,-19.2%,?,27.3%,/
CCc1cccc(NC(=O)COC(=O)c2ccccc2OCc2ccccc2Br)c1,12.6µM*,/,/,/,/,?
